Measured values taken from article PMC5540273 (PLoS ONE, 2017).

How the values were obtained:
Settings in all cases: concentration: 1 μM,replicates: in singlicate; n = 1
[1] = system: T1, SNARK
T1 construct: gene NUAK2

[2] = system: SNRK
[3] = system: SRC
[4] = system: SRMS
[5] = system: SRPK1
[6] = system: SRPK2
[7] = system: SRPK3
[8] = system: STK16
[9] = system: STK33
[10] = system: STK35
[11] = system: STK36
[12] = system: STK39
[13] = system: SYK
[14] = system: SgK110
[15] = system: T2, TAK1
T2 construct: gene MAP3K7

[16] = system: TAOK1
[17] = system: TAOK2
[18] = system: TAOK3
[19] = system: TBK1
[20] = system: TEC
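Also: KINOMEscan kinase panel screen.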

SMILES | %Inh [1] [%] | %Inh [2] [%] | %Inh [3] [%] | %Inh [4] [%] | %Inh [5] [%] | %Inh [6] [%] | %Inh [7] [%] | %Inh [8] [%] | %Inh [9] [%] | %Inh [10] [%] | %Inh [11] [%] | %Inh [12] [%] | %Inh [13] [%] | %Inh [14] [%] | %Inh [15] [%] | %Inh [16] [%] | %Inh [17] [%] | %Inh [18] [%] | %Inh [19] [%] | %Inh [20] [%]
CCn1c(-c2nonc2N)nc2cncc(CNC3CCNCC3)c21.Cl [SB-747651] | 13 | 0 | 0 | 0 | 23 | 0 | 0 | 15 | 0 | 0 | 0 | 24 | 21 | 2 | 0 | 0 | 1 | 0 | 7 | 2
Cc1nnc(-c2ccc3occ(-c4ccc(S(C)=O)cc4)c3n2)o1 (stereo not shown) | 0 | 0 | 0 | 0 | 0 | 0 | 0 | 11 | 0 | 45 | 0 | 0 | 0 | 3 | 0 | 0 | 0 | 0 | 30 | 0
Nc1nccc(-c2ccc3c(N)n[nH]c3c2)n1 [GSK1034945] | 35 | 0 | 0 | 0 | 67 | 0 | 55 | 29 | 0 | 0 | 0 | 1 | 0 | 0 | 8 | 62 | 0 | 0 | 20 | 13
COc1cc(Nc2nccc(N3CCC(NC(=O)c4cccc(C#N)c4)C3)n2)cc(OC)c1OC (stereo not shown) [GSK1379751] | 3 | 0 | 22 | 0 | 49 | 24 | 0 | 64 | 0 | 0 | 0 | 0 | 0 | 0 | 0 | 0 | 0 | 0 | 10 | 0
N#Cc1cccc(C(=O)NC2CCN(c3ccnc(Nc4ccc(F)cc4)n3)C2)c1 (stereo not shown) [GSK1379708] | 0 | 0 | 5 | 0 | 40 | 0 | 0 | 12 | 0 | 0 | 0 | 0 | 27 | 5 | 0 | 0 | 0 | 0 | 0 | 0
COC(=O)Nc1nc2cc(Oc3ccc(NC(=O)Nc4cc(C(F)(F)F)ccc4Cl)cc3)ccc2[nH]1.Cl [GW697465] | 0 | 0 | 1 | 0 | 41 | 32 | 3 | 0 | 57 | 0 | 0 | 13 | 24 | 0 | 62 | 0 | 0 | 0 | 0 | 15
C[C@@H](Oc1cc(-n2cnc3ccc(-c4ccncc4)cc32)sc1C(N)=O)c1ccccc1Cl [GSK483724] | 51 | 0 | 5 | 0 | 73 | 0 | 25 | 80 | 19 | 0 | 0 | 7 | 12 | 0 | 39 | 0 | 0 | 0 | 17 | 11
Cc1ccn2nc(-c3ccc(F)cc3)c(-c3ccncc3)c2c1.Cl [GW457859] | 7 | 52 | 0 | 0 | 13 | 68 | 0 | 1 | 0 | 0 | 24 | 4 | 18 | 0 | 64 | 0 | 0 | 0 | 14 | 0
O=C(Nc1n[nH]c2cc(-c3ccco3)ccc12)C1CC1 [SB-737447] | 11 | 9 | 0 | 3 | 62 | 0 | 66 | 49 | 0 | 0 | 0 | 5 | 19 | 0 | 11 | 65 | 5 | 12 | 25 | 2
COc1cccc(OC)c1C(=O)Nc1cccc(-c2nn3ccccc3c2-c2ccnc(Nc3cccc(F)c3)n2)c1 [GSK361065] | 91.2 | 0 | 21 | 0 | 28 | 0 | 4 | 29 | 26 | 0 | 92 | 11 | 3 | 16 | 16 | 62 | 15 | 60 | 61 | 26
O=C(Nc1ccc(Oc2ccc3nc(NC(=O)C4CC4)cn3n2)c(F)c1)c1cccn(-c2ccccc2)c1=O | 0 | 3 | 10 | 0 | 14 | 16 | 24 | 0 | 23 | 0 | 1 | 0 | 30 | 0 | 0 | 0 | 0 | 0 | 54 | 44
CNC(=O)c1ccccc1Nc1nc(Nc2cccc(CS(C)(=O)=O)c2)ncc1C.O=CO [GSK1520489] | 99 | 0 | 100 | 95.1 | 95.4 | 24 | 75 | 99.3 | 93.2 | 34 | 65 | 15 | 70 | 100 | 96 | 72 | 15 | 52 | 44 | 99.9
Cc1cccc(-c2nc(Nc3ccncc3)c3sccc3n2)n1 [GW869641] | 29 | 25 | 12 | 21 | 7 | 0 | 24 | 16 | 27 | 1 | 24 | 0 | 20 | 15 | 44 | 45 | 7 | 38 | 31 | 0
CS(=O)c1ccc(-c2coc3ccc(-c4n[nH]c(=O)o4)cc23)cc1 (stereo not shown) | 21 | 10 | 22 | 0 | 0 | 1 | 0 | 52 | 0 | 9 | 0 | 19 | 0 | 0 | 30 | 0 | 3 | 0 | 20 | 0
